Lassa entry inh: qHTS for Inhibitors of binding or entry into cells for Lassa Virus. Potency, µM (series often up to 37.9 µM), for the others: at the top dose activity change, negative = inhibition, actives largely listed as inhibitors. Lassa virus pseudotype entry inhibition, cell reporter. hit rate 1.2% among 300,000; calls by dose curve; tested in HEK293 cells; note: potency is the fitted concentration of half-maximal effect; % is set by controls: 0 for no effect and ±100 for the full control effect; nearly all actives have a fitted effect of over 50% in size
MARV entry inh: qHTS for inhibitors of binding or entry into cells for Marburg Virus | Marburg virus pseudotyped entry inhibition, cell reporter | Potency, µM (titrated, usually from 37.8 µM), without a hit: at the highest dose activity change, negative = inhibition, hits mostly inhibitors | hit rate 1.8% among 300,000; calls by dose curve; tested in HEK293 cells; note: potency is the fitted concentration of half-maximal effect; % is set by controls: 0 for no effect and ±100 for the full control effect
Shiga toxin inh: A qHTS for Small Molecule Inhibitors of Shiga Toxin; AID 2315, 2010; Vero cells, Shiga toxin protein synthesis inhibition reporter; hit rate 9.2% among 290,000; inhibition, % at 38.7 µM; in the data active = inhibition mostly above about 28%, no sharp cut-off; inactive = mostly below about 43%; note: 0% is about no effect
CHX counter: Cycloheximide Counterscreen for Small Molecule Inhibitors of Shiga Toxin; cell reporter, cycloheximide protein synthesis inhibition counterscreen; AID 2314, 2010; hit rate 12% among 300,000; max response, %; in the data active = max response mostly above about 13%, no sharp cut-off; inactive = mostly below about 14%; note: read at 38.3 µM for the half of the compounds with a filed dose; 0% is about no effect
* hit, by the source's call; i = inactive; ? = inconclusive; . = no result shown; + = active, no number; [ ] = dose if it differs, or a comment. Shown are actives, neighbours in structure and some others; about 12% of the full set was active somewhere.

SMILES | Lassa entry inh | MARV entry inh | Shiga toxin inh | CHX counter
CN(C)C(=C(C#N)C#N)N1CCN(c2ccc(Cl)cc2)CC1 | 1% | 0%[46.1 µM] | -10 | -4
O=C1N/C(=C/c2ccsc2)C(=O)N1c1ccccc1 | . | . | 47* | 26*
COc1cc(/C=N/NC(=O)c2ccc(F)cc2)ccc1OC(=O)c1ccco1 | ? | 12% | 52 | 21*
O=C(COCc1cc(-c2ccc(F)cc2)on1)Nc1cccc(Cl)c1Cl | -4%[46.1 µM] | . | . | .
CCN(CC)c1ccc(NC(=O)c2sc3ccccc3c2Cl)cc1 | -24%[46.1 µM] | . | . | .
O=C(N/N=C/c1cccc([N+](=O)[O-])c1O)c1cccs1 | -18% | ? | + | 38*
Cc1cc(NC(=O)COC(=O)c2ccccc2NCCO)no1 | 30% | 15% | . | .
Cc1cc(C)cc(NC(=O)C(=O)NCC(c2cccnc2)N2CCc3ccccc32)c1 (stereo not given) | -1%[46.1 µM] | . | . | .
CCc1cc2c(=O)c(-c3nc4ccccc4[nH]3)coc2c(CN2CCCCC2)c1O | . | . | 35 | 27*
C/C(=N\Nc1ccc(C)c(Cl)c1)c1ccncc1 | ? | ? | 39 | 30*
CCOC(=O)Cc1csc(NC(=O)c2cc(C)c(C)s2)n1 | 5% | ? | . | .
CCOc1cccc2sc(NN)nc12 | -3% | 8%[46.1 µM] | -13 | 1
Cc1oc(-c2ccccc2Cl)nc1Cn1cccc1C1=NC(c2ccccc2)CO1 (stereo not given) | 7.3µM* | ? | -38 | -1
COc1cc2cc(C(=O)N3CCOCC3)cc(-c3ccc(C)cc3)c2cc1OC | . | . | -14 | -3
O=C(c1ccco1)N1CCCC(c2nc(-c3ccc(S(=O)(=O)NCc4ccccc4)cc3)no2)C1 (stereo not given) | ? | ? | + | 10
O=C(CSc1cccc[n+]1[O-])Nc1cc2c(cc1Cl)C(=O)c1ccccc1C2=O | 5% | ? | 82* | 26*
Cc1c(C(=O)NCCN2CCCC(O)C2)oc2c(F)cccc12 (stereo not given) | . | . | 10 | -4
CC1=C(C(=O)Nc2ccc(CC(=O)NCc3ccc(OC(C)C)cc3)cc2)SCCO1 | . | . | 82* | 42*
COC(=O)NC(CCc1ccccc1)C(C(=O)OC)C(=O)OC (stereo not given) | ? | 13%[14.2 µM] | . | .
Fc1cccc(/C=N/Nc2ncnc3nc[nH]c23)c1 | -7% | -9% | 71* | 83*
O=C(Cc1ccccc1)Nc1ccc(N2CCOCC2)cc1 | -27%[46.1 µM] | ? | 46* | 28*
O=C(NC(=S)NNC(=O)c1ccccc1O)c1ccc(F)cc1 | -14%[46.1 µM] | ? | . | 6
CCN(CC)C1CCN(C(=O)c2cc(COc3ccccc3SC)on2)C1 (stereo not given) | . | . | -4 | 0
CCOc1ccc2c(c1)sc1nc(=O)n(-c3ccc(Cl)c(Cl)c3)c(=O)n12 | 26%[46.1 µM] | -2%[46.1 µM] | . | .
COc1ccc(NC(=O)COc2ccc(/C=N/O)cc2OC)cc1 | 22% | -14%[46.1 µM] | 52* | 31*
SMILES | Lassa entry inh | MARV entry inh | Shiga toxin inh | CHX counter
CCCCC(=O)Nc1ncc([N+](=O)[O-])s1 | ? | -6%[46.1 µM] | 54* | 17*
CC(=O)Nc1cccc(C#Cc2cncnc2Nc2ccc(OCc3cccc(F)c3)c(Cl)c2)c1 | 16µM* | . | . | .
CSc1nc(-c2ccc(N(C)C)cc2)c(C#N)c(=O)n1C | . | . | 42* | 25*
O=C(Nc1ccc(N2CCOCC2)c(Cl)c1)C1CCCCC1 | ? | ? | 129 | 52*
COC(=O)N/N=C/c1ccc(-c2ccccc2Cl)o1 | ? | -12% | 41* | 41*
CC(C)(C)c1cc(NC(=O)c2cccc([N+](=O)[O-])c2)no1 | ? | 19%[46.1 µM] | 92* | 59*
CC(C)(C)NC(=O)NC(=O)CN1CCN(c2ncc(C(F)(F)F)cc2Cl)CC1 | ? | ? | 19 | 7
O=C1CC(c2ccccc2)CN1C(=O)c1ccccc1 (stereo not given) | -2% | 1% | 38 | 16*
C#CCOc1coc(COC(=O)c2ccccc2)cc1=O | 0% | 29% | 23 | 23*
Cc1ccc(C(=O)N/C(N)=N/c2nc3ccccc3o2)cc1 | 0% | 3% | 23 | 10
O=C(NCC1COCCO1)c1cc(COc2c(F)cccc2F)on1 (stereo not given) | -20% | 11% | 30 | 26*
CCC(C)NC(=O)Cc1ccc(-c2ccccc2)cc1 (stereo not given) | . | . | 16 | 23*
O=C(CN(C(=O)CCC(=O)Nc1ccccn1)c1ccc2c(c1)OCO2)NCc1ccc(F)cc1 | . | -26%[46.1 µM] | -3 | -6
Cc1cccc(C(=O)Nc2ccc(C(=O)N/N=C/c3cccnc3)cc2)c1 | 2%[46.1 µM] | 8%[46.1 µM] | 20 | -5
COc1cccc(C2C(C(=O)c3sc(C)nc3C)=C(O)C(=O)N2CCN(C)C)c1OC (stereo not given) | . | . | -21 | -8
CCOC(=O)c1cn(-c2c(C)n(C)n(-c3ccccc3)c2=O)c2c(F)c(F)c(F)cc2c1=O | -10% | -16%[46.1 µM] | -6 | -4
COc1cnc(-c2ccccn2)nc1Sc1ccc(C)cc1 | ? | 6.3µM* | 7 | 5
CC(C)CC(NC(=O)C(CO)NC(=O)C1CCC(=O)N1)C(N)=O (stereo not given) | -23% | ? | 28 | 6
COc1ccc(-n2nc([N+](=O)[O-])c(=NCCc3ccc(C)cc3)n2O)cc1 | -11%[46.1 µM] | 29%[46.1 µM] | 47 | 5
Cc1ccc2c(CC(=O)NCc3ccco3)coc2c1C | -17% | ? | 33* | 23*
O=C(/C=C/c1ccccc1)NC(NC(=S)Nc1ccc(Cl)cc1)C(Cl)(Cl)Cl (stereo not given) | ? | 4.6µM* | -4 | 6
Cc1ccc(C)c2[nH]c(=O)c(CN(Cc3ccco3)C(=S)NCC3CCCO3)cc12 (stereo not given) | -4% | -8%[46.1 µM] | -19 | -2
CC12C=CC(=O)C=C1CCC1C2=CCC2(C)C1CC[C@@H]2C(=O)CN1CCN(c2cc(N3CCCC3)nc(N3CCCC3)n2)CC1 (stereo not given in full) | . | . | 20 | -2
Cc1cc(Br)cc(/C=N/NC(=O)c2ccc3c(c2)OCO3)c1O | . | . | 26* | 17*
CCc1cc2c(SCC(=O)c3ccccc3)ncnc2s1 | 14% | 26%[46.1 µM] | 73* | 45*
SMILES | Lassa entry inh | MARV entry inh | Shiga toxin inh | CHX counter
CCOC(=O)CNC(=O)C(CO)NC(=O)OCc1ccccc1 (stereo not given) | 2% | 19% | 6 | 26*
COc1ccccc1NC(=O)CC12CC3CC(CC(Br)(C3)C1)C2 | 10% | 15%[46.1 µM] | 1 | 4
CSc1ncc(C(=O)Nc2cccc(Cl)c2C)c(C)n1 | 7%[46.1 µM] | -6%[46.1 µM] | 4 | 15
CC1CC1C(=O)Nc1nc2ccc(S(C)(=O)=O)cc2s1 (stereo not given) | ? | ? | 59* | 28*
Cc1ccc(-n2c(CCC(=O)O)ccc2-c2cccs2)cc1C | 11%[46.1 µM] | 28%[46.1 µM] | 39 | 7.9*
CC(C)(C)c1csc(NC(=O)c2c(F)c(F)c(F)c(F)c2F)n1 | . | . | -13 | -3
COc1ccccc1NC(=O)Nc1ccccc1Br | -1% | 0% | 12 | -2
O=C(O)c1cccc(Cn2c(Cl)c(/C=N/NC(=O)c3cc4ccccc4cc3O)sc2=O)c1 | . | . | 4 | 5
CCOC(=O)[C@H](C)Oc1ccc2c(C)cc(=O)oc2c1C(C)=O | . | 15% | . | .
CCOC(CNC(=O)CN1C(=O)COc2ccc(S(=O)(=O)N3CC(C)CC(C)C3)cc21)OCC (stereo not given) | . | . | -1 | -2
Cc1cc(C(=O)COC(=O)c2cccnc2Cl)c(C)n1-c1c(C)n(C)n(-c2ccccc2)c1=O | -5% | -6% | 8 | 12

Screening results from PubChem.
